From PubChem BioAssay (NCI)
Several values for one entry are separate records, joined by “and”; a condition that tells them apart may be missing. Equal entries are not always repeated. Compounds without any hit were thinned out: in the full panel of roughly 83,000, 20% have a hit.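 Treatment: one concentration, 48 hours, 96-well format. Scoring: percent growth, with anything below 10 considered active.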 Activity calls are given as the source filed them.

Columns and labels:
Experiment in all cases: NCI-60 one-dose screen, 48 h (100 = growth as untreated, 0 = no growth, -100 = all killed)
Details in all cases: 10 µM unless noted
NCI-H23 lung = tested on: NCI-H23 lung
NCI-H226 lung = tested on: NCI-H226 lung
NCI-H322M lung = tested on: NCI-H322M lung
HOP-62 NSCLC = tested on: HOP-62 NSCLC
NCI-H460 lung = tested on: NCI-H460 lung
HOP-92 NSCLC = tested on: HOP-92 NSCLC
NCI-H522 lung = tested on: NCI-H522 lung
A549/ATCC NSCLC = tested on: A549/ATCC NSCLC
786-0 renal = tested on: 786-0 renal
COLO 205 colon = tested on: COLO 205 colon
DU-145 prostate = tested on: DU-145 prostate
K-562 leukemia = tested on: K-562 leukemia
MALME-3M melanoma = tested on: MALME-3M melanoma
MDA-MB-231 breast = tested on: MDA-MB-231 breast
RXF 393 renal = tested on: RXF 393 renal
SF-268 CNS = tested on: SF-268 CNS
SF-295 CNS = tested on: SF-295 CNS
SF-539 CNS = tested on: SF-539 CNS
UACC-257 melanoma = tested on: UACC-257 melanoma
M14 melanoma = tested on: M14 melanoma

Measured: growth

CCCCCCC(C)CC1=C(O)c2ccccc2C(=O)C1=O (stereo not given)
inactive: NCI-H23 lung 42.2% | NCI-H226 lung 37.3% | NCI-H322M lung 51.7% | HOP-62 NSCLC 59.3% | NCI-H460 lung 14.3% | HOP-92 NSCLC 67% | NCI-H522 lung 56.2% | A549/ATCC NSCLC 36% | 786-0 renal 27.1% | COLO 205 colon 80.2% | DU-145 prostate 45.2% | K-562 leukemia 31.1% | MALME-3M melanoma 54.9% | MDA-MB-231 breast 66.2% | RXF 393 renal 60% | SF-268 CNS 53.2% | SF-295 CNS 35.4% | SF-539 CNS 34% | UACC-257 melanoma 38.2% | M14 melanoma 44.1%

CS(=O)(=O)OCC1NC(=O)C(COS(C)(=O)=O)NC1=O (stereo not given)
inactive: NCI-H23 lung 84% and 88.5% | NCI-H226 lung 96.2% and 99.2% | NCI-H322M lung 98.8% and 103% | HOP-62 NSCLC 106% and 118% | NCI-H460 lung 102% and 95.9% | HOP-92 NSCLC 96.4% and 104% | NCI-H522 lung 51.3% and 50.6% | A549/ATCC NSCLC 78.3% and 96.4% | 786-0 renal 97.8% and 99.1% | COLO 205 colon 128% and 135% | DU-145 prostate 111% and 102% | K-562 leukemia 81.6% and 104% | MALME-3M melanoma 98.1% and 103% | MDA-MB-231 breast 108% and 104% | RXF 393 renal 83.2% and 100% | SF-268 CNS 113% and 60.2% | SF-295 CNS 133% and 102% | SF-539 CNS 106% and 97.9% | UACC-257 melanoma 75.5% and 116% | M14 melanoma 91.8% and 93.5%

CCOCCC(=O)O
inactive: NCI-H23 lung 110% | NCI-H226 lung 99.4% | NCI-H322M lung 113% | HOP-62 NSCLC 115% | NCI-H460 lung 102% | HOP-92 NSCLC 80.5% | NCI-H522 lung 102% | A549/ATCC NSCLC 115% | 786-0 renal 103% | COLO 205 colon 110% | DU-145 prostate 121% | K-562 leukemia 108% | MALME-3M melanoma 116% | MDA-MB-231 breast 105% | RXF 393 renal 108% | SF-268 CNS 112% | SF-295 CNS 102% | SF-539 CNS 102% | UACC-257 melanoma 114% | M14 melanoma 102%

O=C1c2cccnc2-c2ncccc21
inactive: NCI-H23 lung 105% [100 µM] | NCI-H226 lung 90% [100 µM] | NCI-H322M lung 101% [100 µM] | HOP-62 NSCLC 96.9% [100 µM] | NCI-H460 lung 111% [100 µM] | HOP-92 NSCLC 96.7% [100 µM] | NCI-H522 lung 104% [100 µM] | A549/ATCC NSCLC 97.7% [100 µM] | 786-0 renal 93.1% [100 µM] | COLO 205 colon 123% [100 µM] | DU-145 prostate 112% [100 µM] | K-562 leukemia 115% [100 µM] | MALME-3M melanoma 103% [100 µM] | MDA-MB-231 breast 118% [100 µM] | RXF 393 renal 109% [100 µM] | SF-268 CNS 106% [100 µM] | SF-295 CNS 103% [100 µM] | SF-539 CNS 104% [100 µM] | UACC-257 melanoma 98% [100 µM] | M14 melanoma 104% [100 µM]

CCc1ccc(OC(=O)CCl)cc1
inactive: NCI-H23 lung 96.7% | NCI-H226 lung 97% | NCI-H322M lung 102% | HOP-62 NSCLC 110% | NCI-H460 lung 106% | HOP-92 NSCLC 101% | NCI-H522 lung 102% | A549/ATCC NSCLC 105% | 786-0 renal 104% | COLO 205 colon 111% | DU-145 prostate 102% | K-562 leukemia 102% | MALME-3M melanoma 96.9% | MDA-MB-231 breast 99.4% | RXF 393 renal 113% | SF-268 CNS 95.3% | SF-295 CNS 97.8% | SF-539 CNS 99% | UACC-257 melanoma 103% | M14 melanoma 96.3%

COc1ccccc1OCC(O)CO (stereo not given)
3.64% (active) and 96.5% (inactive): SF-295 CNS
inactive: NCI-H23 lung 106% and 103% | NCI-H226 lung 102% and 94.6% | NCI-H322M lung 75.7% and 115% | HOP-62 NSCLC 96.8% and 121% | NCI-H460 lung 105% and 113% | HOP-92 NSCLC 90% | NCI-H522 lung 98.6% and 106% | A549/ATCC NSCLC 96.6% | 786-0 renal 97.6% and 102% | COLO 205 colon 116% | DU-145 prostate 115% and 123% | K-562 leukemia 118% and 87.4% | MALME-3M melanoma 110% and 105% | MDA-MB-231 breast 114% and 111% | RXF 393 renal 110% and 111% | SF-268 CNS 100% and 114% | SF-539 CNS 92.3% and 121% | UACC-257 melanoma 102% and 105% | M14 melanoma 104% and 106%

CCOC(=O)c1ccc(C(=N)N)cc1
inactive: NCI-H23 lung 99% | NCI-H226 lung 106% | NCI-H322M lung 117% | HOP-62 NSCLC 108% | NCI-H460 lung 103% | HOP-92 NSCLC 80.2% | NCI-H522 lung 102% | A549/ATCC NSCLC 107% | 786-0 renal 106% | COLO 205 colon 114% | DU-145 prostate 106% | K-562 leukemia 101% | MALME-3M melanoma 108% | MDA-MB-231 breast 120% | RXF 393 renal 95.4% | SF-268 CNS 104% | SF-295 CNS 101% | SF-539 CNS 105% | UACC-257 melanoma 96.8% | M14 melanoma 108%

CC(=O)/C(N=Nc1ccc(S(=O)(=O)c2ccc(N=N/C(C(C)=O)=C(/C)O)cc2)cc1)=C(\C)O
inactive: NCI-H23 lung 97.6% | NCI-H226 lung 114% | NCI-H322M lung 106% | HOP-62 NSCLC 103% | NCI-H460 lung 93.2% | HOP-92 NSCLC 90.3% | NCI-H522 lung 105% | A549/ATCC NSCLC 105% | 786-0 renal 112% | COLO 205 colon 113% | DU-145 prostate 104% | K-562 leukemia 111% | MALME-3M melanoma 106% | MDA-MB-231 breast 113% | RXF 393 renal 165% | SF-268 CNS 101% | SF-295 CNS 118% | SF-539 CNS 112% | UACC-257 melanoma 109% | M14 melanoma 105%

O=C(O)Cc1cc(=O)[nH]n(-c2ccccc2)c1=O
inactive: NCI-H23 lung 108% | NCI-H226 lung 98.1% | NCI-H322M lung 109% | HOP-62 NSCLC 106% | NCI-H460 lung 109% | HOP-92 NSCLC 98% | NCI-H522 lung 95.4% | A549/ATCC NSCLC 95.6% | 786-0 renal 108% | COLO 205 colon 110% | DU-145 prostate 115% | K-562 leukemia 100% | MALME-3M melanoma 113% | MDA-MB-231 breast 101% | RXF 393 renal 109% | SF-268 CNS 96.8% | SF-295 CNS 97.4% | SF-539 CNS 99.1% | UACC-257 melanoma 98.2% | M14 melanoma 106%

CC1(C)OC(=O)C(=Cc2ccc(C#N)cc2)C(=O)O1
inactive: NCI-H23 lung 104% | NCI-H226 lung 92.6% | NCI-H322M lung 113% and 103% | HOP-62 NSCLC 90.6% and 114% | NCI-H460 lung 107% and 101% | HOP-92 NSCLC 87.9% | NCI-H522 lung 79% and 103% | A549/ATCC NSCLC 77.4% | 786-0 renal 104% and 98.1% | COLO 205 colon 103% and 105% | DU-145 prostate 109% and 107% | K-562 leukemia 101% and 96.7% | MALME-3M melanoma 110% and 99.3% | MDA-MB-231 breast 113% and 123% | RXF 393 renal 102% | SF-268 CNS 104% and 102% | SF-295 CNS 103% and 97.7% | SF-539 CNS 111% and 105% | UACC-257 melanoma 72.2% and 96.3% | M14 melanoma 106% and 105%

CNc1ccc(Cl)cc1S(=O)(=O)c1ccccc1[N+](=O)[O-]
inactive: NCI-H23 lung 87.9% and 98.3% | NCI-H226 lung 114% and 103% | NCI-H322M lung 89.1% and 91% | HOP-62 NSCLC 147% and 94.8% | NCI-H460 lung 107% and 108% | HOP-92 NSCLC 93% and 100% | NCI-H522 lung 78.3% and 75% | A549/ATCC NSCLC 23.3% and 94.4% | 786-0 renal 116% and 100% | COLO 205 colon 117% | DU-145 prostate 105% | K-562 leukemia 55.7% and 73.3% | MALME-3M melanoma 78.2% and 91.1% | MDA-MB-231 breast 77.7% and 97% | RXF 393 renal 25.1% and 126% | SF-268 CNS 106% and 90.6% | SF-295 CNS 108% and 104% | SF-539 CNS 86.4% and 98.3% | UACC-257 melanoma 75.7% and 89.8% | M14 melanoma 115% and 83.4%

COC(=O)CCOc1ccccc1
inactive: NCI-H23 lung 85.4% | NCI-H226 lung 105% | NCI-H322M lung 103% | HOP-62 NSCLC 101% | NCI-H460 lung 101% | HOP-92 NSCLC 86.2% | NCI-H522 lung 87.9% | A549/ATCC NSCLC 85% | 786-0 renal 95.3% | COLO 205 colon 118% | DU-145 prostate 110% | K-562 leukemia 71.7% | MALME-3M melanoma 91.8% | MDA-MB-231 breast 110% | RXF 393 renal 89% | SF-268 CNS 108% | SF-295 CNS 130% | SF-539 CNS 101% | UACC-257 melanoma 82.8% | M14 melanoma 106%
